According to PubChem BioAssay (NCI):
About 79,000 compounds went through this panel and 15% of them were active in at least one assay; those are over-represented in the sample as a whole. Values without a mark were called inactive. Active and inactive are the calls of the source. No stated cut-off is given here; in the data, active means growth inhibition above about 70%; inactive means the rest.

Tests used:
[1] = NCI Yeast Anticancer Drug Screen. Data for the rad52 strain (AID 147);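 further: 0% = growth of vehicle-treated control cultures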; details: S. cerevisiae rad52 mutant growth inhibition, hits give high values
Method in brief: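 Here a repair-compromised yeast strain receives each compound; its growth is then quantified and normalised to vehicle-only controls.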

[2] = NCI Yeast Anticancer Drug Screen. Data for the wt1 strain (AID 149);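 further: 0% = growth of vehicle-treated wt1 cultures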; details: S. cerevisiae wt1 strain (SPY 50644) growth inhibition, hits give high values
Method in brief: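 Yeast wt1 strain exposed to compounds; growth inhibition measured relative to vehicle-treated controls.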

[3] = NCI Yeast Anticancer Drug Screen. Data for the rad50EPP+ strain (AID 151);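 further: 0% = growth of vehicle-treated control cultures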; details: S. cerevisiae rad50 mutant strain, hits give high values
Method in brief: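 Read-out is yeast growth inhibition relative to vehicle; cells used were the rad50EPP+ strain.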

[4] = NCI Yeast Anticancer Drug Screen. Data for the mgt1 strain (AID 153); details: S. cerevisiae mgt1 mutant growth inhibition, hits give high values
Method in brief: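 Measured: inhibition of mgt1 yeast growth by compound, normalized to vehicle-treated cultures.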

[5] = NCI Yeast Anticancer Drug Screen. Data for the rad50 strain (AID 155);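 further: 0% = growth of vehicle-only cultures of the same strain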; details: S. cerevisiae rad50 strain growth inhibition, hits give high values
Method in brief: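 Yeast carrying a defined DNA repair defect were exposed to test compounds, and growth was compared with vehicle-treated controls to give percent inhibition.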

[6] = NCI Yeast Anticancer Drug Screen. Data for the mec2-1 strain (AID 157); details: S. cerevisiae mec2-1 strain, hits give high values
Method in brief: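 Using mec2-1 yeast: add compound, measure growth, express inhibition versus vehicle-treated cultures.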

[7] = NCI Yeast Anticancer Drug Screen. Data for the rad14 strain (AID 159);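 further: 0% = growth of vehicle-treated control cultures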; details: S. cerevisiae rad14 strain growth inhibition, hits give high values
Method in brief: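 Yeast cells carrying a defined DNA-repair defect were exposed to compounds, and growth inhibition was calculated relative to vehicle-treated control cultures.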

[8] = NCI Yeast Anticancer Drug Screen. Data for the sgs1 mgt1 strain (AID 161);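 further: 0% = growth of cultures given vehicle only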; details: S. cerevisiae sgs1 mgt1 strain, hits give high values
Method in brief: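 Growth of a repair-deficient yeast mutant was monitored after compound treatment and expressed as inhibition relative to vehicle-treated cultures.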

[9] = NCI Yeast Anticancer Drug Screen. Data for the CLN2oe strain (AID 163);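 further: 0% = growth of vehicle-only control cultures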; details: S. cerevisiae CLN2oe strain, hits give high values
Method in brief: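 Whole-cell yeast growth assay. A strain engineered for altered cell-cycle control received compound, and inhibition relative to vehicle-treated cultures was recorded.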

[10] = NCI Yeast Anticancer Drug Screen. Data for the cln2 rad14 strain (AID 165);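 further: 0% = growth equal to vehicle treated cultures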; details: S. cerevisiae cln2 rad14 strain, hits give high values
Method in brief: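 Yeast strain cln2 rad14, bearing defects in cell cycle control and DNA repair, serves as the test system; values reflect growth inhibition compared with vehicle.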

[11] = NCI Yeast Anticancer Drug Screen. Data for the bub3 strain (AID 167); details: S. cerevisiae bub3 mutant strain, hits give high values
Method in brief: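 Compounds were applied to a genetically altered yeast strain carrying a cell-cycle control defect. Growth inhibition was scored against vehicle-treated controls.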

[12] = NCI Yeast Anticancer Drug Screen. Data for the wt2 strain (AID 169);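 further: 0% = growth of vehicle-treated yeast cultures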; details: S. cerevisiae wt2 strain growth inhibition, hits give high values
Method in brief: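 Treated yeast vs. vehicle-treated yeast: growth inhibition determined.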

[13] = NCI Yeast Anticancer Drug Screen. Data for the mlh1 strain (AID 171);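 further: 0% = growth of vehicle-treated control cultures of the same strain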; details: S. cerevisiae mlh1 strain growth inhibition, hits give high values
Method in brief: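 A yeast strain with a defined genetic lesion serves as the test organism. Cultures receive compound or vehicle, and growth is measured.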

[14] = NCI Yeast Anticancer Drug Screen. Data for the sgs1 strain (AID 173);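 further: 0% = growth of vehicle-only control cultures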; details: S. cerevisiae sgs1 mutant, hits give high values
Method in brief: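 A genetically defined yeast mutant is incubated with the test compound, and its growth is compared to that of the same strain given vehicle.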

[15] = NCI Yeast Anticancer Drug Screen. Data for the mlh1 rad18 strain (AID 175); details: S. cerevisiae mlh1 rad18 strain growth inhibition, hits give high values
Method in brief: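 Steps: expose repair-defective yeast to compound; measure growth; express inhibition against vehicle-treated controls.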

[16] = NCI Yeast Anticancer Drug Screen. Data for the rad18 strain (AID 177); details: S. cerevisiae rad18 mutant growth inhibition, hits give high values
Method in brief: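 Measured value is growth inhibition of a yeast strain bearing a DNA repair alteration, referenced to vehicle-treated cells.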

[17] = at 5.0 µM (retest, dose inferred, filed as 0.5)
[18] = at 50.0 µM (retest, dose inferred, filed as 5.0)

Molecule CC(C)/C(Cl)=N\OC(=O)Nc1ccccc1F has a growth inhibition ([1]; at 1.2 µM) of 4%, a growth inhibition ([1]; at 3.7 µM) of 9% and a growth inhibition ([1]; at 11.0 µM) of 19%. It also gave a growth inhibition ([1]; at 33.0 µM) of 35%, a growth inhibition ([1]; at 100.0 µM) of 35% and a growth inhibition ([2]; at 1.2 µM) of 1%. For the same molecule, the growth inhibition ([2]; at 3.7 µM) was 4%, the growth inhibition ([2]; at 11.0 µM) was 9% and the growth inhibition ([2]; at 33.0 µM) was 17%. The growth inhibition ([2]; at 100.0 µM) was 18%, the growth inhibition ([3]; at 1.2 µM) was 18% and the growth inhibition ([3]; at 3.7 µM) was 28%. The growth inhibition ([3]; at 11.0 µM) was 46%, the growth inhibition ([3]; at 33.0 µM) was 59% and the growth inhibition ([3]; at 100.0 µM) was 46%. It also gave a growth inhibition ([4]; at 1.2 µM) of 0%, a growth inhibition ([4]; at 3.7 µM) of 6% and a growth inhibition ([4]; at 11.0 µM) of 21%. For the same molecule, the growth inhibition ([4]; at 33.0 µM) was 23%, the growth inhibition ([4]; at 100.0 µM) was 21% and the growth inhibition ([5]; at 1.2 µM) was 9%. For the same molecule, the growth inhibition ([5]; at 3.7 µM) was 17%, the growth inhibition [5, 17] was 2% and the growth inhibition ([5]; at 11.0 µM) was 21%. For the same molecule, the growth inhibition ([5]; at 33.0 µM) was 43%, the growth inhibition [5, 18] was 85% (active) and the growth inhibition ([5]; at 50.0 µM) was -7.75%. The growth inhibition ([5]; at 100.0 µM) was 40%, the growth inhibition ([6]; at 1.2 µM) was 11% and the growth inhibition ([6]; at 3.7 µM) was 17%. It also gave a growth inhibition [6, 17] of -1%, a growth inhibition ([6]; at 11.0 µM) of 23% and a growth inhibition ([6]; at 33.0 µM) of 31%. For the same molecule, the growth inhibition [6, 18] was 86% (active), the growth inhibition ([6]; at 50.0 µM) was 76% (active) and the growth inhibition ([6]; at 100.0 µM) was 31%. The growth inhibition ([7]; at 1.2 µM) was 6%, the growth inhibition ([7]; at 3.7 µM) was 14% and the growth inhibition ([7]; at 11.0 µM) was 9%. The growth inhibition ([7]; at 33.0 µM) was 23%, the growth inhibition ([7]; at 100.0 µM) was 26% and the growth inhibition [8, 17] was -38%. The growth inhibition [8, 18] was 82% (active), the growth inhibition ([8]; at 50.0 µM) was 62.5% and the growth inhibition ([9]; at 1.2 µM) was 15%. For the same molecule, the growth inhibition ([9]; at 3.7 µM) was 14%, the growth inhibition ([9]; at 11.0 µM) was 19% and the growth inhibition ([9]; at 33.0 µM) was 19%. The growth inhibition ([9]; at 100.0 µM) was 23%, the growth inhibition [10, 17] was 23% and the growth inhibition [10, 18] was 37%. For the same molecule, the growth inhibition ([10]; at 50.0 µM) was 35.1%, the growth inhibition ([11]; at 1.2 µM) was 55% and the growth inhibition ([11]; at 3.7 µM) was 83% (active). For the same molecule, the growth inhibition [11, 17] was 49%, the growth inhibition ([11]; at 11.0 µM) was 92% (active) and the growth inhibition ([11]; at 33.0 µM) was 93% (active). For the same molecule, the growth inhibition [11, 18] was 98% (active), the growth inhibition ([11]; at 50.0 µM) was 82% (active) and the growth inhibition ([11]; at 100.0 µM) was 94% (active). It also gave a growth inhibition ([12]; at 1.2 µM) of 0%, a growth inhibition ([12]; at 3.7 µM) of 5% and a growth inhibition ([12]; at 11.0 µM) of 15%. For the same molecule, the growth inhibition ([12]; at 33.0 µM) was 41%, the growth inhibition ([12]; at 100.0 µM) was 29% and the growth inhibition ([13]; at 1.2 µM) was 3%. The growth inhibition ([13]; at 3.7 µM) was 5%, the growth inhibition ([13]; at 11.0 µM) was 14% and the growth inhibition ([13]; at 33.0 µM) was 22%. The growth inhibition ([13]; at 100.0 µM) was 20%, the growth inhibition ([14]; at 1.2 µM) was 6% and the growth inhibition ([14]; at 3.7 µM) was 13%. For the same molecule, the growth inhibition ([14]; at 11.0 µM) was 34%, the growth inhibition ([14]; at 33.0 µM) was 60% and the growth inhibition ([14]; at 100.0 µM) was 49%. For the same molecule, the growth inhibition [15, 17] was -15%, the growth inhibition [15, 18] was 66% and the growth inhibition ([15]; at 50.0 µM) was 58.9%. The growth inhibition ([16]; at 1.2 µM) was -6%, the growth inhibition ([16]; at 3.7 µM) was 3% and the growth inhibition ([16]; at 11.0 µM) was 17%. It also gave a growth inhibition ([16]; at 33.0 µM) of 43% and a growth inhibition ([16]; at 100.0 µM) of 41%.
